# Experimental data published in the antibiotic and cytotoxicity screens of Wong et al. (2023).
# In all, about 39,000 compounds went through this assay and about 3,300 (8.5%) were called active. What follows is part of a selection rich in actives, with near analogues and random picks from the rest.
# System: HepG2
# Test: cytotoxicity call (relative viability < 0.9)
# Conditions: 10 µM
row,Compound,cytotoxicity call
1,CCOC(=O)C[n+]1ccccc1C,inactive
2,COc1ccc(NC(=O)Nc2ccc3c(c2)CC(=O)N([C@@H](C)CO)C[C@H](C)[C@@H](CN(C)Cc2ccc(C(F)(F)F)cc2)O3)cc1,inactive
3,Cc1noc(C)c1NC(=O)Nc1cccc2c1O[C@@H](CN(C)Cc1ccc(C(=O)Nc3ccccc3N)cc1)[C@@H](C)CN([C@H](C)CO)C2=O,inactive
4,C[C@H]1CCCCO[C@H](CN(C)Cc2ccc(C(F)(F)F)cc2)[C@@H](C)CN([C@@H](C)CO)C(=O)c2cc(NC(=O)c3ccncc3)ccc2O1,inactive
5,CCOC(=O)c1c(CN2CCN(CCOCCO)CC2)n(-c2ccccc2)c2cc(Br)c(O)cc12,active
6,O=C(C[C@@H]1CC=CC[C@H](NC(=O)OCC2c3ccccc3-c3ccccc32)C(=O)O[C@H](c2ccccc2)CNC1=O)N[C@@H](CO)Cc1ccccc1,inactive
7,CO[C@H]1CN(C)C(=O)c2ccc(NS(=O)(=O)c3cn(C)cn3)cc2OC[C@@H](C)N(Cc2cccc(F)c2)C[C@@H]1C,inactive
8,NC1CCN(C(=O)c2c[nH]c3ccccc23)CC1,inactive
9,CN1C(=O)c2ccccc2C1=O,inactive
10,COc1ccc(S(=O)(=O)Nc2ccc3c(c2)C(=O)N([C@H](C)CO)C[C@@H](C)[C@@H](CN(C)C(=O)CCC(F)(F)F)OCCCC[C@H](C)O3)cc1,inactive
11,C[C@H]1CN([C@@H](C)CO)S(=O)(=O)c2ccc(C#Cc3ccccc3)cc2O[C@H]1CN(C)C(=O)CN(C)C,active
12,Cc1ccc(S(=O)(=O)Nc2ccc3c(c2)C(=O)N([C@@H](C)CO)C[C@H](C)[C@@H](CN(C)C(=O)NC2CCCCC2)OCCCC[C@H](C)O3)cc1,active
13,C[C@H](CO)N1C[C@H](C)[C@H](CN(C)C(=O)CN(C)C)Oc2cc(C#CCC3CCCC3)ccc2S1(=O)=O,inactive
14,C[C@H]1CN([C@@H](C)CO)C(=O)c2cc(C#CC3CC3)cnc2O[C@H]1CN(C)S(=O)(=O)c1cccc(F)c1,inactive
15,C[C@H](CO)N1C[C@H](C)[C@@H](CN(C)C(=O)Nc2ccc(F)cc2)Oc2ccc(NS(C)(=O)=O)cc2CC1=O,inactive
16,COc1ccc(NC(=O)Nc2ccc3c(c2)C(=O)N([C@@H](C)CO)C[C@H](C)[C@@H](CN(C)Cc2ccc(Cl)c(Cl)c2)O3)cc1,inactive
17,C[C@H]1CN([C@@H](C)CO)C(=O)Cc2cc(NS(=O)(=O)c3ccc(Cl)cc3)ccc2O[C@H]1CN(C)Cc1ccc(Oc2ccccc2)cc1,active
18,COc1ccc(NC(=O)N(C)C[C@@H]2Oc3ccc(NC(=O)Nc4ccc(C(F)(F)F)cc4)cc3C(=O)N([C@@H](C)CO)C[C@@H]2C)cc1,inactive
19,CC(C)(O)[C@@H]1CC[C@]2(CO)[C@@H](O)CC[C@](C)(O)[C@H]2[C@@H]1O[C@@H]1O[C@H](CO)[C@@H](O)[C@H](O)[C@H]1O,inactive
20,COc1ccccc1[C@@H](NC(=O)C1CCN(CCc2ccc(Br)cc2)CC1)c1ccccn1,inactive
21,CC(=O)N1CCC2(CC1)NC(=O)NC2=O,inactive
22,C[C@H](CO)N1C[C@H](C)[C@H](CN(C)C(=O)Nc2ccccc2)Oc2c(NC(=O)c3ccc(-c4nccs4)cc3)cccc2C1=O,inactive

row,Compound,cytotoxicity call
1,COc1ccc(NC(=O)Nc2ccc3c(c2)C(=O)N([C@@H](C)CO)C[C@@H](C)[C@H](CN(C)Cc2ccc(C(F)(F)F)cc2)O3)cc1,inactive
2,CCCCCCCCNC[C@@H](O)[C@H](O)[C@@H](O)[C@@H](O)CO,inactive
3,C[C@H]1CN([C@@H](C)CO)C(=O)c2cccc(NS(=O)(=O)c3ccc(F)cc3)c2O[C@H]1CN(C)S(C)(=O)=O,inactive
4,Nc1nc2c(ncn2COCCO)c(=O)[nH]1,inactive
5,CC(C)NC(=O)N(C)C[C@@H]1Oc2c(NC(=O)NC3CCCCC3)cccc2C(=O)N([C@H](C)CO)C[C@H]1C,inactive
6,COc1ccc(CN(C)C[C@H]2Oc3ccc(NC(=O)Nc4ccc(C(F)(F)F)cc4)cc3C(=O)N([C@@H](C)CO)C[C@@H]2C)cc1,active
7,CO[C@@H]1CN(C)C(=O)c2cc(NC(=O)Nc3cccc(F)c3)ccc2OC[C@@H](C)N(C(=O)Nc2c(C)noc2C)C[C@H]1C,inactive
8,COc1ccc(NC(=O)N(C)C[C@H]2Oc3c(NS(=O)(=O)c4c(C)noc4C)cccc3C(=O)N([C@@H](C)CO)C[C@H]2C)cc1,inactive
9,C[C@@H]1CN([C@H](C)CO)S(=O)(=O)c2ccc(C#Cc3ccncc3)cc2O[C@H]1CN(C)C(=O)C1CCC1,active
10,O=C(N/N=C/[C@H](O)[C@@H](O)[C@H](O)[C@H](O)CO)c1ccccn1,inactive
11,O=C(O)c1ccc(CNc2cn[nH]c(=O)n2)cc1,inactive
12,C[C@H](CO)N1C[C@H](C)[C@H](CN(C)CC2CCCCC2)Oc2ccc(NC(=O)Nc3ccc(C(F)(F)F)cc3)cc2C1=O,active
13,Oc1ccccc1CNc1ccc(C2CCCCC2)cc1,inactive
14,C[C@@H]1CN([C@H](C)CO)C(=O)c2cc(NC(=O)CCN3CCOCC3)ccc2O[C@H]1CN(C)S(=O)(=O)c1ccc(F)cc1,inactive
15,COc1ccc(C#Cc2cccc(-c3nc(C(=O)N4CCN(Cc5ccccc5)CC4)cc4c3[C@H](CCO)N(S(=O)C(C)(C)C)C4)c2)cc1OC (stereo not given in full),inactive
16,C[C@@H]1CCCCO[C@@H](CN(C)C(=O)Nc2ccc(C(F)(F)F)cc2)[C@H](C)CN([C@@H](C)CO)C(=O)c2cc(NC(=O)NC3CCCCC3)ccc2O1,inactive
17,C[C@H]1CCCCO[C@H](CN(C)S(=O)(=O)c2cn(C)cn2)[C@@H](C)CN([C@@H](C)CO)C(=O)c2cc(NS(C)(=O)=O)ccc2O1,inactive
18,C[C@H]1CN([C@@H](C)CO)S(=O)(=O)c2ccc(C#Cc3ccccc3)cc2O[C@@H]1CN(C)C(=O)Cc1ccccn1,inactive
19,C#CCN1C(=O)N(C(=O)c2ccccc2)[C@@H]2c3ccccc3O[C@@]1(COCc1ccc(OC)cc1)[C@@H]2CO[Si](C)(C)C(C)(C)C,inactive
20,COC(=O)C(CC#Cc1ccc2c(c1)[C@]1(C(=O)N2)[C@H](c2ccccc2OCCO)N2[C@H](c3ccccc3)[C@H](c3ccccc3)OC(=O)[C@H]2[C@@H]1C(=O)N1CCc2cc(OC)c(OC)cc2C1)C(=O)OC,inactive
21,COc1ccc(CN(C)C[C@@H]2Oc3ccc(NC(=O)Nc4cccc5ccccc45)cc3C(=O)N([C@H](C)CO)C[C@@H]2C)cc1,inactive
22,Cc1ccc(S(=O)(=O)N(C)C[C@@H]2Oc3ccc(NC(=O)CCCN(C)C)cc3C(=O)N([C@@H](C)CO)C[C@H]2C)cc1,inactive
